100 compounds from PubChem BioAssay AID1321 (The Scripps Research Institute Molecular Screening Center, 2008) can be followed below.

Several values for one entry are separate records, joined by “and”; a condition that tells them apart may be missing. Equal values may be shown once. The campaign covered roughly 220,000 compounds. About 2,600 (1.2%) were called active.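 The calls were made as follows: active = activation above the mean of all tested compounds plus 3 SD, set per screening run (cut at about 8.8% in these data); inactive = the rest.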 This excerpt belongs to a sample that is enriched for actives. Some compounds were tested as several samples or in several runs, with calls that do not always agree.

This assay concerns the target Wee1-like protein kinase (Homo sapiens) (UniProt P30291). In words: compounds stabilizing Wee1-luciferase fusion – cell-based, HeLa, Wee1K328M-luciferase, luminescence, primary screen (AID 1321).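 Also: cells exposed to compound for 20 h before luminescence read; 0% = DMSO alone and 100% = MG132 at 30 µM.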 The note with it: HeLa Luc-Wee1K328M stability, at 5 µM, stronger effect = higher value, 100% = proteasome inhibitor MG132 effect.
Consider `COC(=O)c1sccc1NC(=S)Nc1ccc(C)cc1`, for which the reporter increase is 2.58% (inactive).
Regarding `Cc1cc(C(F)(F)F)c(C#N)c(SCC(=O)NC2CC2)n1`, the reporter increase was -3.28% (inactive).
For the compound `Cc1cc(=O)oc2cc(OCCC[n+]3ccccc3)ccc12`, the reporter increase was -1.76% (inactive).
As to `Cc1cccc(NC(=O)Nc2ccc3c(c2)OCO3)n1`, the reporter increase is 5.09% (inactive).
With `Cc1cc(C)nc(NC(=O)/C=C/c2ccc(Cl)cc2)n1`, the reporter increase is -2.67% (inactive).
Consider `CCn1c(SCC(=O)N/N=C/c2ccccc2OCC(=O)O)nnc1-c1ccc(C(C)(C)C)cc1`, for which the reporter increase was 0.66% (inactive).
As for `Cc1cccc(C(=O)c2cccc(C)c2)c1`, the reporter increase is -0.47% (inactive).
Take `Cn1c(NN)nc2sc3c(c2c1=O)CCC3`: the reporter increase is 11.1% (active).
As to `Cc1ccccc1N1CCN(CCCOc2ccc3c(C)cc(=O)oc3c2)CC1`, the reporter increase was -1.06% (inactive).
To `O=C(COC(=O)c1ccccc1SCC(=O)NC1CCCCC1)NC1CCCCC1` belongs 11.2% (active); to `S=c1[nH]nc(-c2cccs2)n1/N=C/c1cccs1`, -2.19% (inactive); to `COc1ccccc1NC(=O)c1ccc(C)s1`, -0.54% (inactive).
Regarding `Cc1nc(-c2ccccc2)sc1-c1nnc(C2CC2)o1`, the reporter increase is -1.78% (inactive).
With `O=C(NNc1ccccc1Cl)C(O)(c1cccc(C(F)(F)F)c1)c1cccc(C(F)(F)F)c1`, the reporter increase is 16.5% (active).
With `CC(C)CNC(=O)/C=C/C(=O)O`, the reporter increase was 31.4% (active) and -2.62% (inactive).
In the case of `Cc1ccc(C(=O)OC(C)CN2CCOCC2)cc1` (stereo not given), the reporter increase is 2.34% (inactive).
Turning to `COc1ccc(Cc2cc(-c3ccc(F)cc3)n[nH]c2=O)cc1`, the reporter increase was -0.9% (inactive).
On to `S=C(NNC(=S)NC1CC2C=CC1C2)NC1CC2C=CC1C2` (stereo not given), for which the reporter increase was -1.36% (inactive).
`Cc1cc(C)c2c(-n3cccc3)c(NC(=O)OCc3ccccc3)sc2n1`: the reporter increase was -2.38% (inactive).
Take `Cc1ccccc1NC(=S)NNC(=O)c1cccc(Br)c1`: the reporter increase was -1.44% (inactive).
On to `Fc1ccc(Nc2nnns2)cc1`, for which the reporter increase is -1.03% (inactive).
`COc1ccc(Nc2cc(Cl)ccc2C(=O)O)cn1`: the reporter increase was 2.84% (inactive).
Consider `COc1ccc2nc(Nc3nc4ccc(NC(C)=O)cc4s3)sc2c1`, for which the reporter increase is 10.4% (active).
Consider `COc1cccc2sc(NNC(=O)c3nc4ccccc4s3)nc12`, for which the reporter increase is 1.43% (inactive).
Take `COc1ccc(CCNC(=O)C(=O)Nc2ccc3nc4n(c(=O)c3c2)CCCCC4)cc1OC`: the reporter increase is 1.04% (inactive).
Turning to `Cn1c(NC(=O)c2ccc3c(c2)OCO3)cc(=O)n(C)c1=O`, the reporter increase is -1.07% (inactive).
`Cc1ccc(NC(=O)CC(=O)Nc2ccc(C)cc2)cc1`: the reporter increase is 1.54% (inactive).
To `CC(C)OC(=O)c1sc2nc3c(cc2c1N)C(=O)CCC3` belongs 11.6% (active).
For `Cc1cc(C)cc(NC(=O)C2CCN(c3nc(C)cc(C)n3)CC2)c1`, the reporter increase is -2.65% (inactive).
Regarding `Cc1ccccc1CSc1nnc(CCCCCNC(=O)OC(C)(C)C)o1`, the reporter increase was 15.4% (active).
To `Cc1ccsc1C(C(=O)NC1CCCCC1)N(C(=O)Cc1cccs1)C1CC1` (stereo not given) belongs -1.86% (inactive).
For the compound `CCN(CC(=O)NC1CCS(=O)(=O)C1)S(=O)(=O)c1ccccc1` (stereo not given), the reporter increase was -0.95% (inactive).
To `CCC(=O)Nc1c(S(=O)(=O)c2ccccc2)c2nc3ccccc3nc2n1Cc1ccccc1` belongs -1.34% (inactive); to `CCN(CC(=O)NC(=O)NCc1ccccc1)Cc1nc2ccccc2c(=O)[nH]1`, 10.5% (active); to `O=C(Cc1cc(=O)[nH][nH]1)N/N=C/c1ccccc1[N+](=O)[O-]`, -4.24% (inactive).
To `COc1ccc(NC(=O)c2cn(-c3ccccc3)nc2SC)cc1` belongs -2.29% (inactive).
As for `O=C(N/N=C/c1ccc([N+](=O)[O-])cc1)C(=O)N1CCCC1`, the reporter increase was 9.76% (active).
With `COc1ccc(Cl)cc1CSc1ncn[nH]1`, the reporter increase is -0.89% (inactive).
On to `COCCN(Cc1cc2cc3c(cc2nc1Cl)OCO3)C(=O)c1cccc(C)c1`, for which the reporter increase is -2.99% (inactive).
In the case of `Cc1[nH][nH]c(=O)c1C(c1ccc2c(c1)OCO2)c1c(C)[nH][nH]c1=O`, the reporter increase is 1.31% (inactive).
For `Cn1nc(C(C)(C)C)c(NC(=O)c2sccc2Cl)c1C(C)(C)C`, the reporter increase is 1.43% (inactive).
Take `O=[N+]([O-])c1ccc(N2CCSCC2)cc1O`: the reporter increase is 1.05% (inactive).
Take `O=C(N/N=C/c1ccc(OCC2COCCO2)cc1)c1ccc(Br)cc1` (stereo not given): the reporter increase is 10.9% (active).
For `CC12C(=O)N(c3ccccc3)C(=O)C1C(c1ccccc1)N1CCCN12` (stereo not given), the reporter increase is 1.06% (inactive).
Turning to `COc1ccc(-c2[nH]ncc2CN(C)Cc2cc(C)[nH]n2)c(F)c1`, the reporter increase is -2.83% (inactive).
In the case of `CCCSc1ncccc1C(=O)O`, the reporter increase is 5.65% (inactive).
To `Cn1cc(S(=O)(=O)NC(c2ccccc2)c2ccccc2)c(=O)n(C)c1=O` belongs -2.84% (inactive); to `OCCNc1nc2ccccc2n1-c1ncnc2sc3c(c12)CCC3`, 13.6% (active).
As to `Cc1cc(C)c2c(n1)nn1c(N3CCN(c4cccc(Cl)c4)CC3)cc(C)nc21`, the reporter increase is 14.1% (active).
In the case of `CSCCC(NS(=O)(=O)c1ccc2c(c1)oc(=O)n2C)C(=O)NCc1ccccc1` (stereo not given), the reporter increase was 5.59% (inactive).
To `CSc1nc2ccc(NC(=O)c3c(F)cccc3F)cc2s1` belongs 4.29% (inactive); to `S=C(NNC(=S)NC1CC2CCC1C2)NC1CC2C=CC1C2` (stereo not given), -2.51% (inactive); to `O=C(CCc1ccccc1)NNc1ccc(F)cc1`, 1.37% (inactive).
To `Cc1ccccc1N(C(=O)Cc1cccs1)C(C(=O)NC1CCCCC1)c1cn(C)nc1C` (stereo not given) belongs 12.1% (active); to `COc1ccc(CCN2C(=O)C3CC=C(C)CC3C2=O)cc1OC` (stereo not given), 5.14% (inactive); to `Cc1ccsc1/C=N/Nc1ccc(Cl)nn1`, 1.78% (inactive).
Consider `S=c1[nH]nc(-c2ccncc2)n1/N=C/c1ccccc1Cl`, for which the reporter increase is -0.32% (inactive).
For `O=C(Cc1nc2ccccc2[nH]c1=O)c1ccc(Cl)cc1`, the reporter increase is 3.48% (inactive).
For `O=C(CN1CCSCC1)N/N=C/c1ccc(Cl)cc1`, the reporter increase was 2.89% (inactive).
In the case of `CN(C)N=Nc1ccc2nc[nH]c2c1`, the reporter increase was 2.5% (inactive).
As for `O=C(NCc1cccs1)c1ccc(Br)o1`, the reporter increase was -0.94% (inactive).
To `Cc1ccc(C(=O)Nc2cccc3ncccc23)cc1[N+](=O)[O-]` belongs 54.1% (active); to `O=C(Cc1ccccc1)NCc1ccc(F)cc1`, 0.79% (inactive); to `O=C(N/N=C/c1ccco1)c1ccc(C(=O)N/N=C/c2ccco2)o1`, -0.09% (inactive).
Take `CC(C)CNC(=O)CC(NCC(C)C)C(=O)O` (stereo not given): the reporter increase is -0.85% (inactive).
Regarding `COc1cccc(/C=N\Nc2nncc(-c3ccccc3)n2)c1`, the reporter increase is 0.25% (inactive).
In the case of `COc1ccc2oc(=O)c(C(=O)N3CCN(c4ccccc4F)CC3)cc2c1`, the reporter increase is -2.32% (inactive).
As for `CN1CCN(C(=O)CCc2nc(-c3ccc(Cl)cc3)no2)CC1`, the reporter increase was 2.75% (inactive).
On to `Cc1cccc(C2C3=C(CCCC3=O)N=C3c4ccccc4C(=O)C32)c1` (stereo not given), for which the reporter increase was 2.45% (inactive).
To `C=CCn1c(-c2ccc3[nH]c(C)c(C)c3c2)n[nH]c1=S` belongs -4.16% (inactive).
With `NS(=O)(=O)c1ccc(NC(=O)COC(=O)c2cc3ccccc3oc2=O)cc1`, the reporter increase was -2.85% (inactive).
For `CC(=O)Nc1cccc([N+](=O)[O-])c1`, the reporter increase is 1.71% (inactive).
To `CCC1(C)Cc2c(sc3nc(SC)[nH]c(=O)c23)CO1` (stereo not given) belongs -2.99% (inactive); to `COc1ccc(C(=O)NCC(=O)N/N=C/c2ccc([N+](=O)[O-])o2)cc1OC`, -1.47% (inactive); to `O=c1c(/C=N/O)coc2ccc(Cl)cc12`, 13.3% (active).
To `Brc1ccc(-c2n(-c3ccccn3)c3ccccc3[n+]2-c2ccccn2)cc1` belongs 3.34% (inactive); to `COC(=O)c1cccc([N+](=O)[O-])c1CS(=O)(=O)c1ccc(C)cc1`, 1.24% (inactive); to `COc1ccc(CS(=O)/C(Cl)=C(/Cl)C(=O)Nc2ccc(OC)nc2)cc1` (stereo not given), 17.4% (active).
`Cc1ccc(NC(=S)N2CCCC(c3ccccc3)=N2)cc1`: the reporter increase was -4.54% (inactive).
To `NS(=O)(=O)c1ccc(NC2=CC(c3ccc(F)cc3)N(c3ccc(S(N)(=O)=O)cc3)C2=O)cc1` (stereo not given) belongs 0.72% (inactive).
As for `CCOC(=O)C(=O)C1C(=O)Nc2ccccc21` (stereo not given), the reporter increase was -1.16% (inactive).
To `CSCCC(Nc1nc2ccccc2s1)C(=O)O` (stereo not given) belongs 1.41% (inactive); to `Cc1cccc(C(=O)NC(=S)N2CCN(c3ccc([N+](=O)[O-])cc3)CC2)c1`, -1.67% (inactive).
For `CCOc1ccc(CN(Cc2ccco2)C(c2cccs2)c2nnnn2C(C)(C)C)cc1` (stereo not given), the reporter increase is 9.99% (active).
For `CCOC(=O)[C@H]1CCC[C@@H](NS(=O)(=O)c2ccc(NC(C)=O)cc2)C1`, the reporter increase was 0.32% (inactive).
Take `CCCC(=O)Nc1nc2ccc(NC(=O)c3cccnc3)cc2s1`: the reporter increase is 3.09% (inactive).
Regarding `Cn1c(=O)c(=O)n(C)c2cc(S(=O)(=O)NCCN3CCN(c4ccccc4F)CC3)ccc21`, the reporter increase is 3.58% (inactive).
To `CC(C)COC(=O)n1c(=O)oc2ccc(S(=O)(=O)N3CCCCC3)cc21` belongs -1.87% (inactive); to `COc1cccc(N(CC(=O)Nc2cccc(N(C)S(C)(=O)=O)c2)S(C)(=O)=O)c1`, -1.32% (inactive); to `O=C1N=C(N2CCc3ccccc3C2)S/C1=C\c1ccc(O)cc1`, -2.98% (inactive).
To `NC(=O)Cc1ccc2sc(-c3ccccc3)nc2c1` belongs 14.1% (active); to `O=C(Cn1cnc2ccccc2c1=O)Nc1cccc(S(=O)(=O)N2CCCCC2)c1`, -0.22% (inactive); to `Nc1scc[n+]1Cc1cccc2cccnc12`, 4.15% (inactive).
As to `O=C(NCc1ccccc1)c1ccc(CNc2c(N3CCCC3)c(=O)c2=O)cc1`, the reporter increase is -2.66% (inactive).
With `O=C(CNCc1cccs1)Nc1cc(S(=O)(=O)N2CCCC2)ccc1Cl`, the reporter increase is 8.84% (active).
On to `Cc1cc(C(=O)CSc2nc(N)cc(=O)[nH]2)c(C)n1Cc1ccco1`, for which the reporter increase is 2.39% (inactive).
In the case of `COc1ccccc1NC(=O)c1c(Br)cnn1C`, the reporter increase was 3.35% (inactive).
Turning to `CCOC(=O)c1cc(Sc2ccccc2N)cc(C(=O)OCC)n1`, the reporter increase is -2.91% (inactive).
With `O=C(CCl)Nc1ccc(Sc2ccc(NC(=O)CCl)cc2)cc1`, the reporter increase is -0.49% (inactive).
On to `Cc1ccc(NC(=S)Nc2ncccc2C)c(C)c1`, for which the reporter increase was 11.8% (active).
